The values below come from PubChem BioAssay AID1566 (Sanford-Burnham Center for Chemical Genomics, 2009).

The campaign covered roughly 290,000 compounds. About 1,800 (0.62%) were called active. For the sample, actives were picked, then their nearest neighbours and some compounds at random. Unmarked numbers belong to inactive results. Rule as the data show it: active = inhibition above about 50%; inactive = the rest. Peptide text beside a SMILES is read from it. * marks the point of attachment. OBn = c1ccc(CO*)cc1

The nature of this assay: NOD2 signaling inhibitors, cell-based, luminescence, uHTS, HEK293 (AID 1566). Conditions: HEK293 NOD2/NF-kB luciferase reporter, at 4 µM, active compounds read high. A general note: Reporter assays use an easily measured gene product as a stand-in for the process of interest.
Regarding `Cc1ccc(C(=O)C[n+]2ccc3ccccc3c2)cc1`, the inhibition (as a rule, the relative decrease from the control value, in per cent) is 9%.
For the compound `COc1ccc(CS(=O)(=O)/C(Cl)=C(/Cl)C(=O)Nc2ccc(OC)nc2)cc1`, the inhibition was 79.2% (active).
Next, `Cc1ccc(NC(=O)C(C)Sc2n[nH]c(CNc3ccccc3)n2)cc1` (configuration not stated): 3.6%; `CCOC(=O)c1c(NC(=O)CSc2n[nH]c(-c3ccco3)n2)sc(C)c1C`: 11.6%; `N#CCSc1nc(Nc2ccc3c(c2)OCO3)c2ccccc2n1`: 22%.
Next, `Cc1nc2scc(C)n2c(=O)c1S(=O)(=O)Nc1ccc(N2CCOCC2)cc1`: 14.2%; `COC(=O)C(CO)NC(=O)C(C)NC(=O)CNC(=O)OCc1ccccc1` (configuration not stated): 9%.
As to `CC(C)CNC(=S)N1CCN(c2nc(-c3ccc(Cl)cc3)cs2)CC1`, the inhibition is 54.9% (active).
Take `COc1ccc(S(=O)(=O)N(Cc2cc3cc(C)ccc3[nH]c2=O)CC2CCCO2)cc1` (configuration not stated): the inhibition is 16.6%.
In the case of `COc1ccc2c(c1)N(C(=O)CN1C(=O)C3CCCCC3C1=O)C(C)(C)C=C2C` (configuration not stated) it was -4.7%; in that of `c1ccc(CNc2ncnc3ccccc23)cc1`, 55.3% (active); in that of `COc1cc(/C=C2\CCOC2=O)cc(OC)c1OC`, -11.1%.
Turning to `CC(=O)c1c(C)[nH]c(C(=O)Nc2nc(C)cs2)c1C`, the inhibition is -21.9%.
As to `Fc1ccc2nc(Nc3nc4c(F)cc(F)cc4s3)sc2c1`, the inhibition is -36.7%.
In the case of `CCCn1ncc(CN2CCCC(C(=O)c3cccc(OC(C)C)c3)C2)c1C` (configuration not stated) it was -35.2%; in that of `Cc1cc(C(=O)CSc2nncn2C)c(C)n1-c1ccccc1`, -52.4%.
For the compound `CCOc1ccccc1C(=O)N1CCN(c2cccc(Cl)c2)CC1`, the inhibition was -14%.
Next, `O=C(O)c1cc(-c2ccc(N3CCOCC3)cc2)nn1-c1ccccc1Cl`: 3.2%; `O=C(NCc1ccccc1F)C1CCCN1C(=O)Nc1cccc(F)c1` (configuration not stated): -1.7%.
Next, `O=C(C1=C(O)C(=O)N(c2nccs2)C1c1ccccc1)c1cc2ccccc2o1` (configuration not stated): -20.5%; `Cc1cnc(C(=O)Nc2ccc(N3CCOCC3)cc2)cn1`: -3.6%; `Cc1ccc2nc(-c3ccccc3)cn2c1`: 26.7%.
Next, `COCc1cc(=O)[nH]c(Nc2nc3ccccc3o2)n1`: -130%; `O=C(O)COc1ccc(-c2nccc(-c3cccs3)n2)cc1`: 55.9% (active).
Take `Cc1ccc(C(=O)Nc2nnc(S(=O)(=O)N3CCCCCC3)s2)cc1`: the inhibition is 4.6%.
Next, `COc1ccc(-c2nnc(SCC(=O)NC3CCCCC3)o2)cc1`: 6%; `Cc1cc(N2CCCC2)ccc1NC(=O)COc1cccc(C(F)(F)F)c1`: 60.3% (active); `COC(=O)CCn1nnc(-c2cccs2)n1`: 6.8%.
In the case of `CCCS(=O)(=O)c1nc(S(=O)(=O)c2ccc(C)cc2)c(N2CCN(CC)CC2)s1` it was -12.7%; in that of `COc1ccc(-c2noc(CCC(=O)O)n2)cc1`, 11.3%.
Consider `Cc1oc(-c2ccccc2)nc1CSc1nc2c(c(=O)[nH]1)CCC2`, for which the inhibition is 30.8%.
In the case of `Cc1noc(C)c1COC(=O)COc1cccc2c1OC(C)(C)C2` it was 6.1%.
Next, `Cc1ccc(S(=O)(=O)Nc2ccccc2C(=O)N2CCN(C)CC2)cc1`: 4%; `COc1ccc(OC)c(S(=O)(=O)Nc2ccc(OCC(=O)O)cc2)c1`: 3.3%.
As for `O=C(Cc1c(Cl)cccc1Cl)Nc1ccncc1Cl`, the inhibition is 13.2%.
In the case of `COc1ccc(-c2nsc3c(N4CCCC4)ncnc23)cc1` it was -61.9%; in that of `COc1ccc(/C(N)=N/OC(=O)Cc2ccccc2[N+](=O)[O-])cc1`, -2.6%.
Next, `COc1ccc(-c2noc(-c3ccoc3C)n2)cc1`: -47.8%.
`NC(=O)c1cccnc1Nc1ccccc1F`: the inhibition was -1.6%.
In the case of `CCN=C1S/C(=C\c2ccc(-c3cccc(C(=O)O)c3)o2)C(=O)N1CC` it was -81.2%; in that of `COc1cc(OC)c(OC)cc1/C=C1\CCC(C2CCCC2)C1=O` (configuration not stated), 27%; in that of `CN(C(=O)Cn1nnc2ccccc2c1=O)C1CCCCC1`, 6.8%.
In the case of `CCOc1ccccc1-c1cc(C(=O)N/N=C/c2ccc(O)c(OC)c2)c2ccccc2n1` it was -16.4%; in that of `O=C(NC1CCCCC1)C1CN(S(=O)(=O)c2ccccc2)CCN1S(=O)(=O)c1ccccc1` (configuration not stated), 20.9%; in that of `Cc1ccc(NC(=O)CSc2ncnc3ccccc23)cc1S(=O)(=O)N1CCCCCC1`, 40.3%.
Next, `S=C(Nc1cc(Cl)cc(Cl)c1)N1CCN(c2ccccn2)CC1`: 14.1%.
Turning to `COc1ccc(NC(=O)COC(=O)C2CCC(C(C)(C)C)CC2)c([N+](=O)[O-])c1` (configuration not stated), the inhibition is 16.1%.
In the case of `CC(C)CC(=O)Nc1cccc(C(C)O)c1` (configuration not stated) it was -0.6%; in that of `Cc1ccc(S(=O)(=O)N/N=C\c2ccc([N+](=O)[O-])o2)cc1`, 13.4%; in that of `Cc1c(/C(O)=C2/C(=O)C(=O)N(CCN3CCOCC3)C2c2cccnc2)cnn1-c1ccccc1` (configuration not stated), 8.5%.
Next, `COc1ccc(N(C)C(=O)c2cnc(N3CCN(c4ncccn4)CC3)c3ccccc23)cc1`: 14.7%.
Next, `O=C1CCCN2N=C(SCC(=O)Nc3cccc(Cl)c3)SC2=N1`: 43.7%.
Consider `COc1ccc(-c2ccc3ccccc3n2)cc1`, for which the inhibition was -226%.
Next, `N/C(=N\N=C/c1ccc(Br)cc1)N/N=C\c1ccc(Br)cc1`: -5.9%; `O=C1OC(c2ccccc2)c2ccccc21` (configuration not stated): -11.5%; `CSc1ncccc1C(=O)OCC(=O)c1cc(C)n(CC2CCCO2)c1C` (configuration not stated): 5.9%.
In the case of `Cn1c(=O)c2c(nc(SCC(=O)O)n2Cc2cc3c(cc2Cl)OCO3)n(C)c1=O` it was 3%.
Next, `Cc1c(O)nc(SCC(=O)Nc2cccc(C(F)(F)F)c2)n(-c2ccccc2)c1=O`: -0.1%; `CC(=O)NCC(=O)N[C@@H](CC(=O)OCc1ccccc1)C(=O)OCc1ccccc1` (Ac-Gly-Asp(OBn)-OBn): 15.4%; `COc1ccccc1C(=O)Nc1ccc(C(=O)c2ccccc2)cc1`: 4.1%.
In the case of `Cn1c(=O)[nH]c(=O)c2c1nc(NCc1ccccc1)n2Cc1ccc(F)cc1`, the inhibition is 16%.
In the case of `CCc1ccc(NC(=O)CN(C)S(=O)(=O)c2ccc3[nH]c(=O)oc3c2)cc1` it was 9.7%.
